MITF inh – human MITF inhibition, primary screen | hit rate 0.91% among 650,000 | inhibition, % at 2.6 µM | O75030 | AlphaScreen MITF homodimerization, bead proximity signal | AID 1259374; in the data active means inhibition above about 50%;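 further: 0% = vehicle wells with protein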
TEAD-YAP block – TEAD-YAP interaction inhibition. inhibition, % at 9.12 µM. hit rate 1.4% among 640,000. HEK-TIYL cells, TEAD-Gal4/YAP UAS-luciferase luminescence. AID 1259422; in the data active means inhibition above about 32%;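 further: 0% = median of test compound wells and 100% = reference inhibitor wells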
GPR151 ag – human GPR151 activation; PathHunter beta-arrestin GPR151 cells, luminescence; activation, % at 11.2 µM; hit rate 1% among 650,000; AID 1508602; in the data active means activation above about 4.9%;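 further: 0% = median of compound wells and 100% = cells with positive control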
Target sequence (Q8TDV0 whole entry, looked up): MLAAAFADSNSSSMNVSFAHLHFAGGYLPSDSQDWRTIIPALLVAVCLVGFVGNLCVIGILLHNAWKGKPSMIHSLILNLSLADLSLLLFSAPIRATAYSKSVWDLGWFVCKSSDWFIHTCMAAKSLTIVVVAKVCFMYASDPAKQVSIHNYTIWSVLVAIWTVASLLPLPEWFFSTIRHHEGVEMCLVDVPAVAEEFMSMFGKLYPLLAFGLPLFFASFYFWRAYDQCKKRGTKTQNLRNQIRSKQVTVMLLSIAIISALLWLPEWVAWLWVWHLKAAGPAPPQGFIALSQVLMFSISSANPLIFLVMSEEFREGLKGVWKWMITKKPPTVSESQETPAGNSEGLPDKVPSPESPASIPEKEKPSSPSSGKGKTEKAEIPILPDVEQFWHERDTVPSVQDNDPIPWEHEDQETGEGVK
FBW7 act – activators of human E3 ligase FBW7; hit rate 0.13% among 650,000; Q969H0; AlphaScreen FBW7–phospho-cyclin E peptide binding, activator screen; normalized activity (activation), % at 26.1 µM; AID 1259310; in the data active means normalized activity above about 1.9%;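 further: purified mutant Fbw7 with reduced substrate affinity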
MITF confirm – human MITF inhibition, confirmation; AlphaScreen MITF homodimerization, biotin/His-MITF beads; inhibition, % at 2.6 µM; hit rate 16% among 4,700; shares compounds with MITF inh;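 active means inhibition above a cutoff derived from the DMSO control wells, cut at about 28% in these data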;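 further: 0% = MITF dimer wells with DMSO only; inhibitors lower the bead chemiluminescence by keeping MITF from dimerizing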
AS interf DR – optically interferes with AlphaScreen signal in dose response | hit rate 6% among 480 | IC50, µM | AlphaScreen optical interference counterscreen, cell-free | shares compounds with MITF inh; call rule not given here
AlphaScreen intf2 – counter-screen: compounds optically interfering with AlphaScreen | shares compounds with MITF inh | LysRS AlphaScreen counterscreen, signal interference, triplicate | inhibition, % at 2.6 µM | hit rate 7.6% among 4,700;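 active means inhibition above a cutoff derived from the DMSO control wells, cut at about 30% in these data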
Numbers without * were called inactive; / = no result shown. In the library only some 3.5% were active in any assay of this set; here they are far more common.

SMILES	MITF inh	TEAD-YAP block	GPR151 ag	FBW7 act	MITF confirm	AlphaScreen intf2	others
Cc1ccccc1CN1CCN(S(=O)(=O)c2ccc([N+](=O)[O-])cc2)CC1	70.9*	3.9	-0.6	-0.1	24.8	23.0
CCCCCn1c(=O)[nH]c2ccccc21	-2.3	-5.7	2.2	0.1	/	/
COc1ccc(CN2CCC(C(=O)NC(C)C)CC2)c(OC)c1OC	71.2*	-9.8	0.5	-0.1	-13.3	-5.3
COc1c(C)cnc2c1c(=O)n(CC(=O)Nc1cccc(Cl)c1)c(=O)n2C	-2.8	-3.5	2.9	-0.1	/	/
COCCNC(=O)C1CCCN(c2nnc(N3CCCC3=O)s2)C1 (centres undefined)	-3.0	4.5	-2.4	0.6	/	/
COCCn1nnnc1CN1CCSCC1	55.8*	14.3	1.7	1.4	6.7	10.5
CC(=O)NNC(=O)CSc1nnnn1C1CCCCC1	76.3*	-5.1	-0.6	-0.1	6.9	14.9
Cc1cccc(CN2CCC(C(=O)NC(C)C)CC2)c1	77.1*	0.6	-0.8	0.5	-9.5	-6.9
c1ccc(Oc2cccc(OCCN3CCNCC3)c2)cc1	70.8*	-12.4	0.0	0.1	13.2	-6.5
CCOc1cc(/C=c2/sc3nc4c(C)cc(C)cc4n3c2=O)ccc1OCc1ccc(Cl)cc1	3.6	-7.8	1.6	-0.1	/	/
O=[N+]([O-])c1ccc(Sc2n[nH]c(-c3ccncc3)n2)nc1	5.1	5.3	-0.2	-0.1	/	/
COc1cc(NC(=O)c2cc(Cl)ccc2[N+](=O)[O-])c(OC)cc1Cl	-0.3	5.8	1.1	-0.2	/	/
CCN(CCN(C)C)Cc1ccc(F)cc1	60.0*	-3.9	0.3	-0.1	28.2*	-3.1	AS interf DR=>6.48
O=[N+]([O-])c1ccc(/C=C/c2nc3ccc([N+](=O)[O-])cc3[nH]2)cc1	2.3	3.8	1.8	0.0	/	/
c1ccc(-c2nc(NCCCn3ccnc3)cc(-c3cccnc3)n2)cc1	54.3*	11.2	-0.2	-0.6	34.3*	43.5*
COc1ccc2nc(NC(=O)c3sc4ccccc4c3Cl)sc2c1	-7.8	-9.0	-0.4	-0.1	/	/
COc1cccc(OC)c1C(=O)NCc1nc(-c2ccc(C)cc2)no1	6.1	8.8	3.1	-0.1	/	/
COc1ccc(C(=O)NNC(=O)c2ccc(C)cc2)cc1OC	18.0	7.4	3.1	0.8	/	/
COc1cccc(CN2CCN(C(=O)c3ccncc3)CC2)c1	81.4*	0.4	0.4	0.1	25.8	-15.5
O=C(c1ccc(-c2ccccc2)cc1)N1CCN(Cc2cccc(F)c2)CC1	64.3*	-9.4	-0.9	0.1	-3.6	2.6
CCNC(=O)N1CCC(c2nc(-c3ccc(S(C)(=O)=O)cc3)no2)CC1	-3.9	7.7	-0.5	0.1	/	/
FC(F)SCc1ccc(CNC2CCN(Cc3ccccc3)CC2)o1	53.8*	0.6	1.0	0.1	15.4	18.7
COc1cc(C(=O)N2CCN(Cc3ccc(Br)cc3)CC2)cc(OC)c1OC	54.5*	-3.0	0.0	0.3	9.0	9.1
COc1ccc2ccccc2c1CN1CCSCC1	54.0*	13.8	-0.1	0.1	-6.0	-4.7
COc1ccc2nc(C)cc(Nc3ccccc3OC)c2c1	19.2	17.1	-0.9	0.7	/	/
SMILES	MITF inh	TEAD-YAP block	GPR151 ag	FBW7 act	MITF confirm	AlphaScreen intf2	others
Cc1ccc2c(c1)CN(CC(=O)N1CCCC(C)C1)CC(c1ccsc1)O2 (centres undefined)	1.6	11.9	-0.7	-0.2	/	/
COCCNCCOCCOc1ccc(C(C)(C)C)cc1C	26.2	-4.8	-1.7	0.0	/	/
Cc1ccc(C(=O)Nc2sc3c(c2C(=O)N2CCC(Cc4ccccc4)CC2)CCCC3)cc1	6.3	-0.2	-1.1	-0.1	/	/
COc1ccc(C(CNCC(O)COCC2=CCC3CC2C3(C)C)N(C)C)cc1 (centres undefined)	73.2*	3.5	-3.3	0.0	26.4	31.4*
O=[N+]([O-])c1cc2c(cc1CNCCCN1CCOCC1)OCO2	59.1*	1.7	1.3	-0.1	-5.5	-5.1
Cc1ccc(-n2ncc3c(SCC(N)=O)ncnc32)c(C)c1	10.8	-5.6	-0.2	0.3	/	/
Cn1cccc1CN1CCN(Cc2ccncc2)CC1	63.6*	-0.2	-0.7	-0.4	-3.4	4.5
Nc1c(Cl)c(Cl)nc(C(=O)N/N=C/c2ccccc2)c1Cl	-4.3	-2.6	-0.1	-0.1	/	/
CCOc1ccccc1Nc1sc(C(=O)C(C)(C)C)c(N)c1C#N	-8.9	4.5	-1.4	-0.1	/	/
O=C1OC(OC(=O)c2ccco2)C(Nc2ccccc2)=C1Cl (centres undefined)	70.8*	-2.3	-0.6	0.1	-24.6	-7.3
Cc1ccc(N2NC(=O)/C(=C/c3ccc(-c4cccc([N+](=O)[O-])c4)o3)C2=O)cc1	0.9	5.6	-0.3	0.2	/	/
CCCCOCC(O)Cn1cnc2ccccc21 (centres undefined)	54.9*	-3.3	-1.2	0.2	21.3	18.5
COc1ccc(/C=N/NC(=O)c2cc(-c3cccn3C)n[nH]2)cc1OC	77.9*	6.3	-0.7	2.1*	-5.6	16.6
COc1ccc(N2CCN(C(CNC(=O)C3CC3)c3cccnc3)CC2)cc1 (centres undefined)	-9.4	8.7	0.6	-0.1	/	/
Cc1ccccc1N(C=O)C(=O)C1C(C)C2C=CC1C21CC1 (centres undefined)	-13.5	-3.8	-1.2	0.0	/	/
CC(=O)Nc1ccc(Nc2nc(N3CCCC3CO)nc3c2ncn3-c2ccsc2)cc1 (centres undefined)	15.5	14.6	-1.4	-0.4	/	/
O=C(CSc1ccc(F)cc1)Nc1cccc2ccc(-n3ccnc3)nc12	11.2	5.7	-2.1	0.7	/	/
COc1cc(OC)c(OC)cc1/C=N/NC(=O)CC1C(=O)NN=C1C (centres undefined)	66.4*	12.7	0.3	0.0	1.1	-2.9
Brc1c(OCCCCn2ccnc2)ccc2ccccc12	78.0*	-20.1	-2.1	0.2	-11.1	-3.0
COc1cc(/C=C2/C(=N)N3N=C(C)SC3=NC2=O)ccc1OCCOc1cc(C)ccc1C	9.6	8.9	0.8	0.0	/	/
Oc1ccc2c(c1)C1CCCC1(N1CCOCC1)O2 (centres undefined)	70.1*	8.2	1.2	-0.4	73.1*	-2.3	AS interf DR=>6.48
Cc1nc2c(c(=O)[nH]1)CN(CC(=O)Nc1ccc3c(c1)OCO3)CC2	3.8	-16.1	-0.5	-0.3	/	/
CCCCOC(=O)c1cc(-c2ccccc2)nc2c(C)cccc12	5.5	-3.1	-0.1	1.2	/	/
CC1=NN(c2ccc(S(N)(=O)=O)cc2)C(=O)/C1=C\c1ccc(O)cc1	5.2	3.1	-1.6	-0.2	/	/
CC(C)OCCCNC(=O)C1CC(Cc2ccc(F)cc2)=NO1 (centres undefined)	53.0*	-12.2	1.5	-0.2	23.5	11.8

Compound activity from PubChem BioAssay.
